This is an account of results in PubChem BioAssay (NCATS).

Assay [1] is described as follows: Cellular Toxicity (caspase-3) N2a (AID 665).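 Further: compound exposure lasted 16 h at 37 °C before readout.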 The gist of the method:
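Luminescent Caspase-Glo 3/7 readout in N2a mouse neuroblastoma cells after 16 h compound exposure at 37 °C. Signal scaled to DMSO (basal) and 10 uM staurosporine (100%). Concentration-response fitted with Hill equation for AC50.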

The nature of assay [2]: Cellular Toxicity (caspase-3) NIH 3T3 (AID 666). The gist of the method: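 NIH 3T3, 1000 cells/well, 5 hr settle then 16 hr compound at 37°C; Caspase-Glo 3/7, 20 min RT, luminescence. DMSO = basal, 100 uM tamoxifen = 100%. Hill-equation AC50, qHTS.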
Assay [3] is described as follows: Cellular Toxicity (caspase-3) Renal Proximal Tubule (AID 667).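 Further: cells exposed to compound for 16 hours at 37 °C before detection.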 The conditions noted are these: renal proximal tubule cells; at 91.7 µM (top of the series) unless noted. The method, boiled down: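 Primary rat proximal tubule cells, 1000/well, 5 h plating at 37 °C, then compound 16 h at 37 °C. Caspase-Glo 3/7 reagent, 1 h RT, luminescence. Normalized to DMSO (basal) and 10 uM staurosporine (100%); Hill-fit AC50.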

The target in assay [4] is Guanine nucleotide-binding protein G(i) subunit alpha-1 (Homo sapiens) (UniProt P63096). In words: qHTS Assay for Inhibitors of RGS12 GoLoco Motif Activity (Green Fluorophore) (AID 879).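 Further: negative values mean loss of peptide binding seen as reduced polarization.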 The method, boiled down:
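A drop in FITC polarization marked displacement of the FITC-tagged RGS12 GoLoco peptide (10 nM) from Gαi1 (50 nM). Compounds were incubated 10 min at room temperature in Tris pH 7.5 buffer containing 150 mM NaCl, 0.1 mM GDP and 0.05% NP40; unlabeled peptide titration served as control.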
(qHTS replaces the single test concentration by a dilution series.)

Assay [5] has as its target Cytochrome P450 3A4 (Homo sapiens) (UniProt P08684). As to the kind of experiment: qHTS Assay for Inhibitors and Substrates of Cytochrome P450 3A4 (AID 884). Further: nearly all actives have a fitted effect of over 50% in size. Further: potency means the concentration at half of the fitted maximal effect. The gist of the method:
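Luminescent readout of luciferin produced by CYP3A4 (20 nM) dealkylation of Luciferin-PPXE, 25 uM (its KM). NADPH-driven reaction ran 60 min at RT after 10 min compound preincubation; data scaled to 57 uM ketoconazole as 100% inhibition.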

Assay [6] has the same target. As to the kind of experiment: qHTS Assay for Activators of Cytochrome P450 3A4 (AID 885). Further: nearly all actives have a fitted effect of over 65% in size. The method, boiled down:
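Using 20nM recombinant human CYP3A4 in potassium phosphate (200mM), substrate Luciferin-PPXE at 25uM, luminescent luciferin detection followed a 60-min RT NADPH reaction; data scaled to 57 uM ketoconazole.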

In assay [7] the target is Cytochrome P450 2D6 (Homo sapiens) (UniProt P10635). As to the kind of experiment: qHTS Assay for Inhibitors and Substrates of Cytochrome P450 2D6 (AID 891).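 Further: luciferin methyl ether substrate demethylated by CYP2D6 with NADPH regeneration; nearly all actives have a fitted effect of over 60% in size.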 The method, boiled down: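 Luminescent read-out of luciferin formed by 5 nM human CYP2D6 demethylating 30 uM Luciferin-ME EGE (Km level) over 60 min at room temperature after NADPH regeneration addition. Data normalized to full inhibition by 1.43 uM quinidine.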

The target of assay [8] is Cytochrome P450 2C19 (Homo sapiens) (UniProt P33261). In words: qHTS Assay for Inhibitors and Substrates of Cytochrome P450 2C19 (AID 899). Further: nearly all actives have a fitted effect of over 60% in size. Further: potency means the concentration at half of the fitted maximal effect. The gist of the method: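 In 50mM KPO4, the reaction held 5nM enzyme and KM-level (10uM) Luciferin-H EGE; it ran 60 min at 37C after NADPH regeneration and a 10 min compound preincubation. Luminescence values were scaled to 57uM ketoconazole as complete inhibition.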

Assay [9] is described as follows: qHTS Assay for Identification of Small Molecule Antagonists for NFkB Signaling Pathway (AID 895; active means well fitted inhibition curve with a large enough effect in the signal ratio, with a control signal flat, not every such curve was filed as active; the % refers to the signal ratio). The method, boiled down: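 NFkB-bla ME-180 cervical carcinoma cells with beta-lactamase reporter under NFkB response element; compounds added, then TNF alpha at 10 pM final (EC50), 5 h at 37 C. LiveBLAzer substrate 2 h, room temperature; emission 460/530 nm at 405 nm excitation.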

Structures are written as SMILES. Values joined by “and” are separate entries in the source; they are usually repeats but may differ in a detail not shown here. Equal values may be shown once. Values without a mark were called inactive. Inconclusive results are not listed. Where a call stands in place of a potency, no number is given. Active and inactive are the calls of the source. Unless noted, the call rests on the fitted dose curve; in most records, active means well fitted curve in the direction sought with a large enough effect; inconclusive means small, poorly fitted or top-dose-only effect, or another doubt; inactive means no such curve, though single readings can be large; an effect the other way counts as inactive or inconclusive.

Chain of Cytochrome P450 3A4 (Homo sapiens) (P08684 whole entry, looked up): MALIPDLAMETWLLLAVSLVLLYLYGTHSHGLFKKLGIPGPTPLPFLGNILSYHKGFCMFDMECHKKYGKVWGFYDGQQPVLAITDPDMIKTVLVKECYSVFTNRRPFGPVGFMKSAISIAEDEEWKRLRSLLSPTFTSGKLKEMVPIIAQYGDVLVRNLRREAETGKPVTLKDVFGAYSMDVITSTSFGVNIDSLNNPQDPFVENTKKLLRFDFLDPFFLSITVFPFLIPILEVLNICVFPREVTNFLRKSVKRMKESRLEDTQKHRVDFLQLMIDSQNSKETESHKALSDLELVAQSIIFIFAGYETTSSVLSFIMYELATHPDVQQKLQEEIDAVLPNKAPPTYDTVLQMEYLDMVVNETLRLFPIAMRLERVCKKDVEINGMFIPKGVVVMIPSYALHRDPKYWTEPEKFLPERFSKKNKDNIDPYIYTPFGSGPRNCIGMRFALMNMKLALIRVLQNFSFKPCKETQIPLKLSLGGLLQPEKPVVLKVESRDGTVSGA
Chain of Guanine nucleotide-binding protein G(i) subunit alpha-1 (Homo sapiens) (P63096 whole entry, looked up): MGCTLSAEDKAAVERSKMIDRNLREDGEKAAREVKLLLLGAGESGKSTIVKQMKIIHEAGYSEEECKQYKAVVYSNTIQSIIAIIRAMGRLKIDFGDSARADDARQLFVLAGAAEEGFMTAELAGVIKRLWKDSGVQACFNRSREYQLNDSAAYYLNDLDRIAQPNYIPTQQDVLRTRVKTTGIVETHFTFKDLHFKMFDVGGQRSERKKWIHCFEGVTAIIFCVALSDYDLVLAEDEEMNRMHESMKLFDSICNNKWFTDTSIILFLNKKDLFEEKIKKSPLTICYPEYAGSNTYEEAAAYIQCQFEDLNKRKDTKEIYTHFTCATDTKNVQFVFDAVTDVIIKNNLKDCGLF
Chain of Cytochrome P450 2C19 (Homo sapiens) (P33261 whole entry, looked up): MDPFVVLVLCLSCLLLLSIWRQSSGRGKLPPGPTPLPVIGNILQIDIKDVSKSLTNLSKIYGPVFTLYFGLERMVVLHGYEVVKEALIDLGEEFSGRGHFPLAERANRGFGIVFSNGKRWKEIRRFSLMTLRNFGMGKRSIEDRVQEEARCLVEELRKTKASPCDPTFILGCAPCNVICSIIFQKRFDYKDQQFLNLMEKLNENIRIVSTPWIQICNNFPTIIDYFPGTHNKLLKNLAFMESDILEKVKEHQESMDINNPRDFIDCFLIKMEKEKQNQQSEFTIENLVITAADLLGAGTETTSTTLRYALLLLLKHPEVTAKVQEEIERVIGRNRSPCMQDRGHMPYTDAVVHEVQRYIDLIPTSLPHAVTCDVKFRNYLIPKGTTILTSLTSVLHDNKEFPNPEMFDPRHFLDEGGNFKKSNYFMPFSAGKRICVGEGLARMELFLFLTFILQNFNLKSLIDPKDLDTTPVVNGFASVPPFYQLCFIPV
Chain of Cytochrome P450 2D6 (Homo sapiens) (P10635 whole entry, looked up): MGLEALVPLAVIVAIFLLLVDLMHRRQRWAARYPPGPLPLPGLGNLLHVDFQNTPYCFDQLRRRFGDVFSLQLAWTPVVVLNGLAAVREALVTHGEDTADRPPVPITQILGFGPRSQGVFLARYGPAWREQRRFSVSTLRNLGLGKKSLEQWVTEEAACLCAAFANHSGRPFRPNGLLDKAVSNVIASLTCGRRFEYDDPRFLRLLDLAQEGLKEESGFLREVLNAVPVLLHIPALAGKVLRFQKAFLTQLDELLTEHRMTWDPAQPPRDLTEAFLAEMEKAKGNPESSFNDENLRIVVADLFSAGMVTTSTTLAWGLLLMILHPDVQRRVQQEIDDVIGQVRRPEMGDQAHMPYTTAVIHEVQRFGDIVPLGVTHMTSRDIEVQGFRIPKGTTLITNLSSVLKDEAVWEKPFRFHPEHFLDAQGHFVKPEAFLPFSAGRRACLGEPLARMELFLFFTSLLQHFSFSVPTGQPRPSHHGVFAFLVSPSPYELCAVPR

`NNC(N)=O`: in [1], the molecule was called inactive. For the same molecule, the Potency entry in [2], in [4] and in assay [5] was “inactive” each time. Moreover, in assay [3], the caspase-3 activation was 4.27%.
With `O=[N+]([O-])c1ccccc1`, the outcome in [1] was inactive. Also, the Potency result in [2] and in [5] was “inactive” throughout. In addition, the caspase-3 activation in [3] was 0.615%.
As for `CCCN(CCC)CCc1ccc(O)c(O)c1`, the Potency entry in assay [4] is “inactive”.
Turning to `COc1ccc2c(c1OC)C(=O)OC2C1c2cc3c(cc2CCN1C)OCO3` (centres undefined), the result in [1] and in [6] was inactive. Besides, the Potency entry in [2] was “inactive”. Moreover, the caspase-3 activation in assay [3] was -5.84%.
Take `[O]=[Cd]`: in [1], the call was inactive. Also, the Potency entry in assay [2] and in assay [5] was “inactive” throughout. In [3], the caspase-3 activation is 7.8% [at 91.7 µM, primary cells freshly taken from rat, solvent-only wells 0%, staurosporine 100%].
For `CCOC(=O)c1ccccc1C(=O)OCC`, the molecule was called inactive in assay [1]. For the same molecule, the Potency entry in assay [2] and in assay [5] was “inactive” in each case. In addition, in assay [3], the caspase-3 activation is 7.7% and 0.83%.
As for `C[C@]12CCC(=O)C[C@@H]1CC[C@@H]1[C@@H]2CC[C@]2(C)[C@@H](O)CC[C@@H]12`, the call in [1] and in [6] was inactive. The Potency entry in assay [2] is “inactive”. In [3], the caspase-3 activation is 0.8%.
`CC(C)(C)c1cc(O)ccc1O`: in assay [1], the molecule was called inactive. The Potency result in assay [2] and in assay [5] was “inactive” in each case. In addition, in assay [3], the caspase-3 activation was -12.4% and -3.67%. The activity change, negative = inhibition in [7] is 11.9% [at 11.4 µM]. Moreover, the activity, negative = inhibition in [8] is -31.1% [at 11.4 µM].
For `Clc1ccccc1Cl`, the call in assay [1] was inactive. Further, the Potency result in [2] and in assay [5] was “inactive” each time. The caspase-3 activation in assay [3] was 5.14% [at 91.7 µM, primary cells freshly taken from rat, solvent-only wells 0%, staurosporine 100%].
For `O=CC=O`, in [1], the molecule was classed as inactive. The Potency result in [2] and in assay [5] was “inactive” each time. Moreover, the caspase-3 activation in [3] was -5.02% [at 91.7 µM, primary cells freshly taken from rat, solvent-only wells 0%, staurosporine 100%].
Regarding `[Cl-].[Cl-].[Hg+2]`, the molecule was classed as inactive in [1]. The Potency result in assay [2] is “inactive”. The caspase-3 activation in assay [3] is -16%.
In the case of `O=C1CCO1`, in [1], the molecule was called inactive. In addition, the Potency entry in [2] and in assay [5] was “inactive” each time. Further, the caspase-3 activation in assay [3] was -9.04% [at 91.7 µM, primary cells freshly taken from rat, solvent-only wells 0%, staurosporine 100%].
Regarding `COC1=CC(=O)O[C@@H](/C=C/c2ccccc2)C1`, in assay [1], the molecule was classed as inactive. The Potency entry in assay [2] and in assay [5] was “inactive” each time. The caspase-3 activation in assay [3] was -6.32%.
Regarding `Oc1cc(Cl)c(Cl)cc1Cl`, the molecule was classed as inactive in assay [1]. Besides, the Potency result in assay [2] and in assay [5] was “inactive” each time. Also, the caspase-3 activation in assay [3] is 4.35%.
As for `CC(C)Nc1ccc(Nc2ccccc2)cc1`, the result in assay [1] and in assay [6] was inactive. Moreover, the Potency result in assay [2] was “inactive”. Also, the caspase-3 activation in assay [3] is 11.6% [at 91.7 µM, primary cells freshly taken from rat, solvent-only wells 0%, staurosporine 100%].
Regarding `[O]=[Cr](=[O])([OH])[O][Cr](=[O])(=[O])[OH]`, the call in assay [1] was inactive. The caspase-3 activation in [3] was 101% (active). For the same molecule, in [5], the Potency result is “inactive”.
For `CCCCCCCCOC(=O)c1ccccc1C(=O)OCCCCCCCC`, the outcome in assay [1] was inactive. In addition, the Potency entry in assay [2] and in assay [5] was “inactive” in each case. Besides, the caspase-3 activation in assay [3] is -2.49%.
Consider `O=Cc1ccco1`, for which, in assay [1], the molecule was called inactive. The Potency entry in assay [2] and in assay [5] was “inactive” throughout. The caspase-3 activation in assay [3] was -8.6% [at 91.7 µM, primary cells freshly taken from rat, solvent-only wells 0%, staurosporine 100%].
In the case of `CCCCCl`, the molecule was classed as inactive in assay [1]. Also, the Potency result in assay [2] and in assay [5] was “inactive” each time. Also, in assay [3], the caspase-3 activation is 1.64% [at 91.7 µM, primary cells freshly taken from rat, solvent-only wells 0%, staurosporine 100%].
For the molecule `C[C@H]1CCC[C@H](O)CCCCCc2cc(O)cc(O)c2C(=O)O1`, the molecule was called inactive in assay [1] and in [6]. The Potency result in assay [2] is “inactive”. The caspase-3 activation in assay [3] was -5.62%. For the same molecule, the Potency in assay [5] is 3.98 µM (active).
Regarding `O=[N+]([O-])c1ccc(F)c([N+](=O)[O-])c1`, in [1], the molecule was called inactive. For the same molecule, the Potency result in assay [2] and in [5] was “inactive” throughout. In addition, in [3], the caspase-3 activation is -20.3%.
With `ClCC1CO1` (centres undefined), the call in assay [1] was inactive. Moreover, the Potency result in assay [2] and in assay [5] was “inactive” throughout. In addition, in assay [3], the caspase-3 activation was 0.815% [at 91.7 µM, primary cells freshly taken from rat, solvent-only wells 0%, staurosporine 100%].
As to `O=C1C2CC=CCC2C(=O)N1SC(Cl)(Cl)Cl` (centres undefined), the call in [1] and in assay [6] was inactive. Further, the Potency entry in assay [2] was “inactive”. Further, in assay [3], the caspase-3 activation is -14.4% and -19.5%.
Consider `CCN(CCCl)Cc1ccccc1Br`, for which the Potency entry in assay [4] is “inactive”.
Consider `NC(=O)CI`, for which the Potency entry in assay [4] and in assay [9] was “inactive” in each case. Moreover, the molecule was called inactive in assay [6].
As to `CCCn1c(C)c(C(=O)c2ccc3ccccc3c2)c2ccccc21`, the Potency result in assay [4] and in assay [5] was “inactive” throughout. Further, the Potency in assay [8] was 7.94 µM (active).
For the molecule `C[N+](C)(C)CC#CCOC(=O)Nc1cccc(Cl)c1`, the Potency result in [4] is “inactive”.
